In PubChem BioAssay (Tox21) one finds Potency, activity, negative = inhibition and activity change, negative = inhibition data, which are given here for 42 molecules.

The structures appear in SMILES notation. A number with no mark means an inactive call. Records with an inconclusive call do not appear. Activity calls are given as the source filed them. Calls follow the shape of the full dose curve.

The target of test [1] is Acetylcholinesterase (Homo sapiens) (UniProt P22303). Nature of the test: Acetylcholinesterase (AChE) small molecule antagonists: colormetric cell-based qHTS assay (AID 1347395). Also: nearly all actives have a fitted effect of over 30% in size. Also: potency is read from the fitted curve at half-maximal effect. Summed up:
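SH-SY5Y cells, plated overnight at 37 C, were exposed to compounds for 30 min at 37 C and 5% CO2. Acetylthiocholine plus DTNB was then added, and thiocholine from endogenous AChE was quantified colorimetrically after 90 min at 37 C.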
Background: qHTS replaces the single test concentration by a dilution series.

Test [2] has the same target. Nature of the test: Acetylcholinesterase (AChE) small molecule antagonists: enzyme-based qHTS assay (AID 1347397). Also: nearly all actives have a fitted effect of over 55% in size. Also: potency is read from the fitted curve at half-maximal effect. The note with it: Potency: AChE enzyme activity inhibition; outcome: AChE enzyme activity inhibition. Summed up:
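Absorbance-based detection of thiocholine with DTNB served as the read-out. Recombinant human AChE was exposed to compound for 30 min at RT before a 10 min RT incubation with acetylthiocholine.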

For test [3] the target is unchanged. Description: Acetylcholinesterase (AChE) small molecule antagonists: enzyme-based qHTS assay with human liver microsomes (AID 1347399). Also: nearly all actives have a fitted effect of over 60% in size. The following applies: Potency: qHTS inhibition; outcome: qHTS inhibition. Summed up: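 Recombinant human AChE (50 mU/mL in the enzyme mix) and human liver microsomes (0.25 mg/mL final) were preincubated with compound and NADPH (0.25 mg/mL final) for 30 min at 37 C. Acetylthiocholine/DTNB was then added; thiocholine was read colorimetrically after 10 min at room temperature.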

Test [4] shares this target. Description: Acetylcholinesterase (AChE) small molecule antagonists: fluorescence cell-based qHTS assay (AID 1347398). Also: nearly all actives have a fitted effect of over 50% in size. Also: potency is read from the fitted curve at half-maximal effect. The following applies: Potency: AChE activity; outcome: AChE activity. Summed up: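 Fluorimetric cell-based assay: intact SH-SY5Y cells, 30 min compound preincubation at 37 C, acetylthiocholine substrate with thiol probe Thiolite Green, 40 min RT development, fluorescence 490/520 nm.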
% is scaled to controls: 0 for no effect and ±100 for the full control effect.

Acetylcholinesterase (Homo sapiens), sequence (P22303 whole entry, looked up): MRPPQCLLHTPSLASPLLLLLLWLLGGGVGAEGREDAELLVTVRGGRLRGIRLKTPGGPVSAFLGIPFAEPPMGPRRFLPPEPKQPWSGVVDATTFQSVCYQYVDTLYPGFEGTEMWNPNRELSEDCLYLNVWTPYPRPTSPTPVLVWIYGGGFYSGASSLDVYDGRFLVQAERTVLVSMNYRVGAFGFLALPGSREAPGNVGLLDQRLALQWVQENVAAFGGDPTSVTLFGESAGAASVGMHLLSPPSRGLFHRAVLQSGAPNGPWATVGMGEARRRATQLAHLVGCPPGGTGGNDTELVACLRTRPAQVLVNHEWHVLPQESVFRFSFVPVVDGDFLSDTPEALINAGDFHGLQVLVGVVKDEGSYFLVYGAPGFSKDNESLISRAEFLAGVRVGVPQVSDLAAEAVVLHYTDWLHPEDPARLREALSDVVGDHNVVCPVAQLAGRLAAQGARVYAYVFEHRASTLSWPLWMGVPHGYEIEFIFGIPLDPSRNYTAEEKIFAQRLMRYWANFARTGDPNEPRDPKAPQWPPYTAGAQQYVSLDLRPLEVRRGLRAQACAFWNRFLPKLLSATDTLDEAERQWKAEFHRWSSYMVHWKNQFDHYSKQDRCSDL

In the case of `CN1C[C@H]2c3ccccc3Oc3ccc(Cl)cc3[C@@H]2C1`, the Potency result in test [1], in test [2] and in test [3] was “inactive” each time.

In the case of `NC(=O)NC1N=C([O][Al])NC1=O` (stereo not given), the Potency entry in test [1], in test [2] and in test [3] was “inactive” throughout.

On to `CCN(CC)CCNc1ccc(CO)c2sc3ccccc3c(=O)c12`, for which the Potency entry in test [1], in test [2] and in test [3] was “inactive” throughout.

Consider `COC(=O)[C@]1(C)CCC[C@@]2(C)[C@H]1CC=C1C=C(C(C)C)CC[C@@H]12`, for which the Potency entry in test [1], in test [2] and in test [3] was “inactive” each time.

For `CC(COc1ccccc1)NC(C)C(O)c1ccc(O)cc1` (stereo not given), the Potency entry in test [1], in test [2] and in test [3] was “inactive” each time.

In the case of `Cc1cc(O)c2ccccc2c1O`, the Potency entry in test [1], in test [2] and in test [3] was “inactive” in each case.

Regarding `Cc1c(I)c(=O)n(-c2ccccc2)n1C`, the Potency entry in test [1], in test [2] and in test [3] was “inactive” throughout.

Consider `COc1ccccc1N=Nc1c(S(=O)(=O)O)cc2cc(S(=O)(=O)O)cc(NC(C)=O)c2c1O`, for which the Potency entry in test [1], in test [2] and in test [3] was “inactive” in each case.

With `CCCCCCCCCC(C)C=O` (stereo not given), the Potency entry in test [1], in test [2] and in test [3] was “inactive” in each case.

`Cc1nc(-c2ccc(OCC(C)C)c(C#N)c2)sc1C(=O)O`: in test [1], the Potency is 27.5 µM (active). Besides, the Potency entry in test [2] and in test [3] was “inactive” throughout.

With `Nc1nc2ccccc2n1Cc1ccc(F)cc1`, the Potency result in test [1], in test [2] and in test [3] was “inactive” throughout.

Consider `CCCCCc1ccc(Cl)cc1`, for which the Potency entry in test [1], in test [2] and in test [3] was “inactive” throughout.

As for `CN(C)CC/C=C1\c2ccccc2Sc2ccc(Cl)cc21`, the Potency result in test [1], in test [2] and in test [3] was “inactive” in each case.

Consider `NS(=O)(=O)c1cc2c(cc1C(F)(F)F)NC(Cc1ccccc1)NS2(=O)=O` (stereo not given), for which the Potency in test [1] was 38.9 µM (active). The Potency result in test [2] and in test [3] was “inactive” each time.

`CCN(CC)C(C)CN1c2ccccc2Sc2ccccc21` (stereo not given): the Potency entry in test [1], in test [2] and in test [3] was “inactive” throughout.

Take `CCCCCCCC/C=C/CCCCCCCC1=NCCN1CCO`: the Potency entry in test [1], in test [2] and in test [3] was “inactive” each time.

For `CC(C)(Cc1c[nH]c2ccccc12)NCC(O)COc1ccccc1C#N` (stereo not given), the Potency result in test [1], in test [2] and in test [3] was “inactive” in each case.

`O=C(CCCN1CCN(c2ccc(F)cc2)CC1)NC1c2ccccc2CSc2ccccc21` (stereo not given): the Potency entry in test [1], in test [2] and in test [3] was “inactive” throughout.

Consider `CCCCCCCCCCCCCC[P+](CCCC)(CCCC)CCCC` (tested in a mixture with another compound), for which the Potency result in test [1], in test [2] and in test [3] was “inactive” each time.

As to `CN(C)CCOC1=Cc2ccccc2Sc2ccc(Cl)cc21`, the Potency entry in test [1], in test [2] and in test [3] was “inactive” each time.

Turning to `CC(C)NCC(O)c1ccc2ccccc2c1` (stereo not given), the Potency result in test [1], in test [2] and in test [3] was “inactive” in each case.

Take `CCN(CC)CC(=O)OCC(=O)[C@@]1(O)CC[C@H]2[C@@H]3CCC4=CC(=O)CC[C@]4(C)[C@H]3[C@@H](O)C[C@@]21C`: the Potency entry in test [1], in test [2] and in test [3] was “inactive” throughout.

As to `COC(=O)CSc1cc(N=c2sc(=O)n3n2CCCC3)c(F)cc1Cl`, the Potency entry in test [1], in test [2] and in test [3] was “inactive” each time.

With `O=C(O)[C@@H]1CSCN1`, the Potency result in test [1], in test [2] and in test [3] was “inactive” throughout.

On to `CCN(CC)c1ccc2c(-c3ccccc3C(=O)O)c3ccc(=[N+](CC)CC)cc-3oc2c1`, for which the Potency result in test [1], in test [2] and in test [3] was “inactive” in each case.

Turning to `C[C@]12CC[C@H]3C(=CCc4cc(O)ccc43)[C@@H]1CCC2=O`, the Potency result in test [1], in test [2] and in test [3] was “inactive” each time.

`O=S(=O)(O)c1ccc(N=Nc2c(O)ccc3ccccc23)cc1`: the Potency entry in test [1], in test [2] and in test [3] was “inactive” throughout.

For the molecule `COc1cc(OC)nc(NC(=O)NS(=O)(=O)Nc2ccccc2C(=O)N(C)C)n1`, the Potency result in test [1], in test [2] and in test [3] was “inactive” in each case.

As to `CCOc1ccc2nc3cc(N)ccc3c(N)c2c1`, the Potency is 17.4 µM (active) in test [1] and 13.8 µM (active) in test [4]. Also, the Potency result in test [3] was “inactive”.

Consider `CN1CCN(CCC(=O)N2c3ccccc3Sc3ccc(C(F)(F)F)cc32)CC1`, for which the Potency entry in test [1], in test [2] and in test [3] was “inactive” throughout.

For `O=S1(=O)CC(Cl)(Cl)C(Cl)(Cl)C1`, in test [1], the Potency was 71 µM (active). The Potency entry in test [4] is “inactive”.

With `CCCCOCC`, the Potency result in test [1], in test [4] and in test [3] was “inactive” throughout.

`CC1CCCCN1CCCOC(=O)c1ccc(OC2CCCCC2)cc1` (stereo not given): the values for the Potency in test [1] and in test [4] were 17.4 µM (active) and 12.3 µM (active), respectively. Moreover, the Potency entry in test [3] was “inactive”.

Consider `CCN(CC)C(=O)c1cc(S(=O)(=O)Cc2ccccc2)c(N2CCC(c3ccccc3)CC2)cc1N(CC)CCN(C)C`, for which the Potency entry in test [1], in test [2] and in test [3] was “inactive” in each case.

On to `BrC/C=C/CBr`, for which, in test [1], the activity, negative = inhibition was 1.18% [at 23.6 µM]. Moreover, the activity change, negative = inhibition in test [4] was 7.15% [at 23.8 µM]; in test [3], -2.1% [at 23.6 µM].

For `CCCCCCCCCCCCCCCC[N+](C)(C)CCN(Cc1ccc(OC)cc1)c1ncccn1`, the Potency result in test [1] and in test [3] was “inactive” throughout. For the same molecule, the Potency in test [2] is 34.7 µM (active).

Regarding `CCCC(C(=O)OCCN(CC)CC)(c1ccccc1)c1ccccc1`, the Potency entry in test [1], in test [2] and in test [3] was “inactive” each time.

Turning to `CC1(C)S[C@@H]2[C@H](NC(=O)C(c3ccccc3)S(=O)(=O)O)C(=O)N2[C@H]1C(=O)O` (stereo not given in full), the Potency result in test [1], in test [2] and in test [3] was “inactive” in each case.

Consider `N#CSCC(=O)O`, for which the Potency entry in test [1], in test [2] and in test [3] was “inactive” throughout.

Turning to `COc1ccc2cc(CCC(C)=O)ccc2c1`, the Potency result in test [1], in test [4] and in test [3] was “inactive” each time.

Consider `C=C(C)C(=O)OCCCC`, for which the Potency result in test [1], in test [4] and in test [3] was “inactive” each time.

Consider `NS(=O)(=O)c1cc2c(cc1Cl)NC(C(Cl)Cl)NS2(=O)=O` (stereo not given), for which the Potency result in test [1], in test [4] and in test [3] was “inactive” throughout.
